Data: the supplement of paper PMC7411054

Legend:
Settings in all cases: treatment time: 24 h
[1] = system: A549-ACTB-RAB5A; experiment: lowest phenotypically active concentration; higher = less potent
Method in brief: (§1)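 After 24 h at 0.3, 1, 3 or 9 µM, with four wells per treatment, fifteen gene-edited A549, HepG2 and WPMY1 reporter lines carrying BFP, GFP and RFP/FusionRed were imaged live. Each well's live-cell features were expressed relative to solvent control wells. Deviation required ≥3 of 4 wells past the 95th percentile of control Euclidean distances, and reproducibility a median replicate Pearson correlation over the 95th percentile of non-replicates. Phenotypic activity rested on both.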

[2] = system: A549-CANX-COX4; experiment: as above
Method in brief: as §1

[3] = system: A549-GM130-SQSTM1; experiment: as above
Method in brief: as §1

[4] = system: A549-TP53BP1-CLTA; experiment: as above
Method in brief: as §1

[5] = system: A549-TUBA1B-RELA; experiment: as above
Method in brief: as §1

[6] = system: HepG2-TP53BP1-CLTA; experiment: as above
Method in brief: as §1

[7] = system: A549-ACTB-RAB5A; experiment: phenotypically active (imaging signature differs from DMSO and reproducible) at any of 0.3-9 uM (binary (1 = active, 0 = inactive)); higher = active
Method in brief: as §1

[8] = system: A549-CANX-COX4; experiment: as above
Method in brief: as §1

[9] = system: A549-GM130-SQSTM1; experiment: as above
Method in brief: as §1

[10] = system: A549-TP53BP1-CLTA; experiment: as above
Method in brief: as §1

[11] = system: A549-TUBA1B-RELA; experiment: as above
Method in brief: as §1

[12] = system: HepG2-ACTB-RAB5A; experiment: as above
Method in brief: as §1

[13] = system: HepG2-CANX-COX4; experiment: as above
Method in brief: as §1

[14] = system: HepG2-GM130-SQSTM1; experiment: as above
Method in brief: as §1

[15] = system: HepG2-TP53BP1-CLTA; experiment: as above
Method in brief: as §1

[16] = system: HepG2-TUBA1B-RELA; experiment: as above
Method in brief: as §1

[17] = system: WPMY1-CANX-COX4; experiment: as above
Method in brief: as §1

[18] = system: WPMY1-GM130-SQSTM1; experiment: as above
Method in brief: as §1

[19] = system: WPMY1-TP53BP1-CLTA; experiment: as above
Method in brief: as §1

[20] = system: WPMY1-TUBA1B-RELA; experiment: as above
Method in brief: as §1

CC(=O)NC1=NN(C(C)=O)C(C)(c2ccccc2)S1 (stereo not given)
active: phenotypically active [7] 1 | phenotypically active [8] 1 | phenotypically active [9] 1 | phenotypically active [10] 1 | phenotypically active [11] 1 | phenotypically active [12] 1 | phenotypically active [13] 1 | phenotypically active [14] 1 | phenotypically active [15] 1 | phenotypically active [16] 1 | phenotypically active [17] 1 | phenotypically active [18] 1 | phenotypically active [19] 1 | phenotypically active [20] 1
3 µM: lowest phenotypically active concentration [1] | lowest phenotypically active concentration [2] | lowest phenotypically active concentration [5] | lowest phenotypically active concentration [6]
9 µM: lowest phenotypically active concentration [3] | lowest phenotypically active concentration [4]

COc1ccc2cc1Oc1ccc(cc1)C[C@H]1c3cc(c(OC)cc3CCN1C)Oc1c(OC)c(OC)cc3c1[C@H](C2)N(C)CC3 [Tetrandrine]
active: phenotypically active [7] 1 | phenotypically active [8] 1 | phenotypically active [9] 1 | phenotypically active [10] 1 | phenotypically active [11] 1 | phenotypically active [12] 1 | phenotypically active [13] 1 | phenotypically active [14] 1 | phenotypically active [15] 1 | phenotypically active [16] 1 | phenotypically active [17] 1 | phenotypically active [18] 1 | phenotypically active [19] 1 | phenotypically active [20] 1
1 µM: lowest phenotypically active concentration [2] | lowest phenotypically active concentration [4] | lowest phenotypically active concentration [6]
≤ 0.3 µM: lowest phenotypically active concentration [1] | lowest phenotypically active concentration [3] | lowest phenotypically active concentration [5]

Cc1noc(C)c1-c1cc(O)cc(C(O)c2ccccc2)c1 (stereo not given)
1 µM: lowest phenotypically active concentration [1]
active: phenotypically active [7] 1 | phenotypically active [8] 1 | phenotypically active [9] 1 | phenotypically active [10] 1 | phenotypically active [11] 1 | phenotypically active [12] 1 | phenotypically active [13] 1 | phenotypically active [14] 1 | phenotypically active [15] 1 | phenotypically active [16] 1 | phenotypically active [17] 1 | phenotypically active [18] 1 | phenotypically active [19] 1 | phenotypically active [20] 1
9 µM: lowest phenotypically active concentration [2]
3 µM: lowest phenotypically active concentration [3] | lowest phenotypically active concentration [4] | lowest phenotypically active concentration [5] | lowest phenotypically active concentration [6]

CS(=O)(=O)c1cccc(CNc2nc(Nc3ccc4c(c3)CCC(=O)N4)ncc2C(F)(F)F)c1
1 µM: lowest phenotypically active concentration [6]
3 µM: lowest phenotypically active concentration [1] | lowest phenotypically active concentration [2] | lowest phenotypically active concentration [3] | lowest phenotypically active concentration [4] | lowest phenotypically active concentration [5]
active: phenotypically active [7] 1 | phenotypically active [8] 1 | phenotypically active [9] 1 | phenotypically active [10] 1 | phenotypically active [11] 1 | phenotypically active [12] 1 | phenotypically active [13] 1 | phenotypically active [14] 1 | phenotypically active [15] 1 | phenotypically active [16] 1 | phenotypically active [17] 1 | phenotypically active [18] 1 | phenotypically active [19] 1 | phenotypically active [20] 1

O=C(NC(NC(=S)Nc1ccc(F)c([N+](=O)[O-])c1)C(Cl)(Cl)Cl)C(c1ccccc1)c1ccccc1 (stereo not given)
3 µM: lowest phenotypically active concentration [1] | lowest phenotypically active concentration [3]
9 µM: lowest phenotypically active concentration [2] | lowest phenotypically active concentration [4] | lowest phenotypically active concentration [5] | lowest phenotypically active concentration [6]
active: phenotypically active [7] 1 | phenotypically active [8] 1 | phenotypically active [9] 1 | phenotypically active [10] 1 | phenotypically active [11] 1 | phenotypically active [12] 1 | phenotypically active [13] 1 | phenotypically active [14] 1 | phenotypically active [15] 1 | phenotypically active [16] 1 | phenotypically active [17] 1 | phenotypically active [18] 1 | phenotypically active [19] 1 | phenotypically active [20] 1

Cc1ccc2nc(NCCN)c3ncc(C)n3c2c1
active: phenotypically active [7] 1 | phenotypically active [8] 1 | phenotypically active [9] 1 | phenotypically active [10] 1 | phenotypically active [11] 1 | phenotypically active [12] 1 | phenotypically active [13] 1 | phenotypically active [14] 1 | phenotypically active [15] 1 | phenotypically active [16] 1 | phenotypically active [17] 1 | phenotypically active [18] 1 | phenotypically active [19] 1 | phenotypically active [20] 1
3 µM: lowest phenotypically active concentration [1] | lowest phenotypically active concentration [3] | lowest phenotypically active concentration [4] | lowest phenotypically active concentration [5] | lowest phenotypically active concentration [6]
9 µM: lowest phenotypically active concentration [2]
